Hits are enriched below; roughly 8.1% of the tested compounds scored in any of these assays.
KB-V1 MDR tox: kills drug-selected multidrug resistant KB-V1 cells; Potency, µM (highest dose often 46.1 µM), actives largely listed as cytotoxic; KB-V1 MDR cells viability, CellTiter-Glo, 72 h; 3.4% of 400,000 active; also: % is scaled to controls: 0 for no effect and ±100 for the full control effect; nearly all actives have a fitted effect of over 60% in size
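KB-V1 MDR subline cells in DMEM (phenol-red free, 10% FBS) exposed to compounds in qHTS concentration series for 72 h at 37 degrees C. Viability read by CellTiter-Glo luminescence; concentration-effect curves fitted after normalization and correction.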
KB-3-1 tox: kills parental KB-3-1 adenocarcinoma cells; KB-3-1 viability, CellTiter-Glo ATP luminescence, 72 h; Potency, µM (series often up to 46.1 µM), actives largely listed as cytotoxic; 1.4% of 400,000 active; AID 1347075; also: % is scaled to controls: 0 for no effect and ±100 for the full control effect; nearly all actives have a fitted effect of over 60% in size
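Using CellTiter-Glo luminescence, growth of non-resistant KB-3-1 adenocarcinoma cells is assessed 72 h after pin-tool compound addition at 37 °C. Normalized responses across the concentration series yield fitted curves.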
SW480 rerep: DNA re-replication induction in SW480 cells. 1.8% of 340,000 active. SW480 DNA re-replication, Hoechst DNA content imaging, 48 h. Potency, µM (top dose mostly 46.1 µM), for the others: at the highest dose re-replication activation, most hits filed as activators; also: % of control where 0% means no effect; nearly all actives have a fitted effect of over 55% in size
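Readout is total intensity of Hoechst-stained nuclei, excited at 405 nm and collected at 500-530 nm. Compound treatment lasted 48 hr at 37 C in 5% CO2 before staining.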
ELG1 repair inh: ELG1-dependent DNA repair inhibition; HEK293T ELG1-luciferase reporter, luminescence, 16 h; DNA damage induced by 5-fluorouridine; Potency, µM (titrated, usually from 46.1 µM), without a hit: top-dose activity change, negative = inhibition, most hits filed as inhibitors; 2.3% of 330,000 active; also: % is scaled to controls: 0 for no effect and ±100 for the full control effect; nearly all actives have a fitted effect of over 55% in size
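Cells (2,000 per well) received 5-fluorouridine plus test compound or DMSO and were incubated 16 hr at 37 °C, 5% CO2. Luciferase activity was read by luminescence 30 min after ONE-Glo addition; signal suppression marked inhibition of damage-induced ELG1 function.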
MCF10A rereplic: induces DNA re-replication in MCF 10a normal breast cells. MCF 10A DNA re-replication, Hoechst nuclear intensity, 48 h. Potency, µM (titrated, usually from 46.1 µM), inactives show at the highest dose activity, positive = re-replication, most hits filed as activators. 2.9% of 350,000 active. AID 624296; also: % of control where 0% means no effect; nearly all actives have a fitted effect of over 50% in size
Numbers without * were called inactive; i = inactive; ? = inconclusive; . = no result given; [ ] = remark or other dose. Calls follow the shape of the dose curve; as a rule, active = well fitted curve in the direction sought with a large enough effect; inconclusive = small, poorly fitted or top-dose-only effect, or another doubt; inactive = no such curve, though single readings can be large; an effect the other way counts as inactive or inconclusive. Potency is read from the fitted curve at half-maximal effect.

SMILES	KB-V1 MDR tox	KB-3-1 tox	SW480 rerep	ELG1 repair inh	MCF10A rereplic
Cc1sc2ncnc(NCC3(N4CCOCC4)CCCCC3)c2c1C	?	i	-2.7%	?	9.2%
Cc1sc2ncnc(NCC3CCCO3)c2c1C (configuration not stated)	i	i	2.6%[9.22 µM]	?	3.0%
O=C(CCn1c(=O)[nH]c2ccsc2c1=O)N1CCN(c2ccc([N+](=O)[O-])cc2)CC1	i	i	-11.6%	18.3µM*	23.9%
COc1ccc(Nc2cc(C)c3ccccc3n2)cc1	i	i	8.3%	?	7.6%
CCCC1C(=O)Nc2ccccc2N1C(=O)c1ccc(C(C)(C)C)cc1 (configuration not stated)	i	i	?	?	25.9µM*
N#Cc1cnn2c1nc(N1CCCCC1)c1ccccc12	11.6µM*	?	3.0%	14.8%	15.7%
COc1ccc2oc(=O)c(C(=O)NCC3CCCO3)cc2c1 (configuration not stated)	i	i	-1.9%	?	-5.8%
NNC(=O)c1sccc1OCc1ccc(F)cc1	?	i	-8.4%	11.1%	-8.9%
CCN(C(=O)c1oc2ccc(S(=O)(=O)N3CCCCCC3)cc2c1C)c1ccccc1	i	25.9µM*	.	.	.
O=C(CCc1ccccc1)NCCSc1ccccc1	i	i	-8.6%	?	4.2%
CCCCCCn1c(NCC)nc2c1c(=O)n(C)c(=O)n2C	?	?	-1.5%	5.8µM*	0.6%
O=[N+]([O-])c1cnc(Sc2ccncn2)s1	?	18.4µM*	?	?	19.5%
CC(CCc1ccccc1)NC(=O)C(=O)c1c[nH]c2ccccc12 (configuration not stated)	i	i	24.3%	-2.5%	10.3µM*
CCOc1ccc(Nc2nc(NCc3ccco3)nc(N)c2[N+](=O)[O-])cc1	i	i	-81.5%	24.2%	-2.7%
CCCCn1c(N)c(S(=O)(=O)c2ccc(C)cc2)c2nc3ccccc3nc21	?	?	0.651µM*	?	3.66µM*
Nc1nc(NCCOCCO)nc(NC2CCCCC2)c1[N+](=O)[O-]	i	i	?	14.2%	12.7%
CC1(C)CC(=O)C(C(c2cc([N+](=O)[O-])ccc2Cl)C2C(=O)CC(C)(C)CC2=O)C(=O)C1	i	i	11.6µM*	.	?
COc1cccc(CNCc2cccc(OC)c2O)c1O	18.4µM*	i	-2.0%	.	-0.8%
COc1cc2c(cc1OC)CN(CC(=O)Nc1ccccc1C(=O)NC1CC1)CC2	i	i	0.6%	-10.0%	8.7%
Cc1nc(N2CCOCC2)c2c(C)c(C(=O)Nc3ccc(F)cc3Cl)sc2n1	i	i	-4.2%	19.4%	-4.8%
NC(=O)C(C(=O)/C=C/c1ccc(Cl)cc1)=C1SCCS1	6.51µM*	?	11.9%	?	?
Cc1nn(CC(=O)Nc2ccc3c(c2)OCO3)c(C)c1Cl	i	i	0.1%	25.4%	0.4%
CCN(C(=O)COc1ccc(C)cc1OC)c1cccc2ccccc12	11.6µM*	i	-2.5%	-5.9%	14.3%
COCCn1c(=N)c(S(=O)(=O)c2ccc(F)cc2)cc2c(=O)n3ccccc3nc21	i	?	20.6µM*	0.0%	18.4µM*
O=C(CN1CCN(c2nc(-c3ccccc3)cs2)CC1)NNC(=O)c1ccc(Br)cc1	i	i	6.6%	?	8.7%
SMILES	KB-V1 MDR tox	KB-3-1 tox	SW480 rerep	ELG1 repair inh	MCF10A rereplic
CCOC(=O)CNC(=O)CNC(=O)c1ccc(OC)cc1	?	i	2.8%	1.7%	-1.3%
COc1ccc(C(OC(=O)c2ccco2)C(=O)NC2CCCCC2)cc1 (configuration not stated)	i	i	0.4%	3.8%	0.2%
Cc1ccc(-c2cc(-c3ccccc3)c(C#N)c(N)n2)o1	i	i	18.4µM*	?	18.4µM*
COc1cc(C(=O)N2CCN(c3ccccc3OC)CC2)c([N+](=O)[O-])cc1OC	?	?	?	-8.3%	23.2%
O=C(CSc1n[nH]c(=O)[nH]c1=O)NCC1CCCCC1	i	i	-2.2%	0.2%	-5.1%
COc1ccc(C2CC(c3cccs3)=NN2C(=O)CSc2nc(=O)n3ccc(C)cc3n2)cc1 (configuration not stated)	?	i	?	-13.7%	11.6%
CN(CC/C=C1/c2ccccc2CSc2ccccc21)CCCO	23.1µM*	i	?	-6.5%	13.1%
CSc1ncccc1C(=O)OCC(=O)c1ccc(S(=O)(=O)N2CCCCC2)cc1	23.1µM*	i	-3.5%	-5.5%	3.9%
COc1ccc(NC(=O)c2cnn(-c3ccccc3)c2C)cc1	?	i	0.2%	?	-10.8%
Cn1cnnc1SC1c2cccc3cccc(c23)C1NS(=O)(=O)c1ccc(Cl)cc1 (configuration not stated)	11.6µM*	i	3.2%	-17.8%	-6.4%
C/C(=N\NC(=O)c1c(Br)c(C)nn1C)c1ccc(NC(=O)C(C)Oc2ccc(Cl)cc2C)cc1 (configuration not stated)	i	i	9.4%	?	16.4µM*
CC(=O)c1ccc(NC(=O)CSc2nc3nn(-c4ccccc4)c(=O)c-3c3n2CCCCC3)cc1	i	i	2.2%	.	0.3%
CCCOC(=O)C[N+](C)(C)CCOC1CC2CCC1(C)C2(C)C (configuration not stated)	i	i	-0.9%	?	-22.5%
CCCCc1c(-c2cccc(OC)c2)ncn1CCc1ccccc1OC	11.6µM*	?	.	.	.
Cc1cccc(Nc2c(-c3cccs3)nc3nc(C)cc(C)n23)c1	i	i	.	.	.
CCOC(=O)CCCCCCCCC(=O)Nc1ccc(-n2[nH]c(=O)cc2C)cc1	?	i	-6.6%	.	6.6%
COc1ccc(C)cc1Nc1c2c(nc3ccccc13)CCC2	2.91µM*	0.651µM*	2.91µM*	?	1.64µM*
COC(=O)c1sccc1NS(=O)(=O)c1ccc(OC)cc1	18.4µM*	i	?	?	12.8%
O=C(NC(=S)NCc1ccc(F)cc1)c1ccccc1	20.6µM*	i	?	11.8%	-1.5%
CS(=O)(=O)N1CCN(CC2CC3C=CC2C3)CC1 (configuration not stated)	i	i	2.5%	1.5%	13.0%
OCCCNc1nc(-c2ccccc2)c2cc(Br)ccc2n1	?	?	?	-23.2%	4.61µM*
O=S(=O)(Nc1nccs1)c1ccc(F)cc1	i	i	15.8%	?	2.31µM*
NC(=O)[C@@H]1CC2(CC(c3cccc(NC(=O)CC(c4ccccc4)c4ccccc4)c3)=NO2)CN1C(=O)COc1ccc(Cl)cc1 (some centres not stated)	i	?	6.7%[9.22 µM]	13µM*	-42.3%
O=C(Nc1nccs1)C1CC(=O)N(Cc2ccco2)C1 (configuration not stated)	i	i	1.8%	3.6%	-1.3%
O=C1C(Br)=C(c2ccccc2)C(c2ccccc2)=C1c1ccccc1	?	6.51µM*	2.91µM*	.	3.66µM*

High-throughput results as filed in PubChem.
